From PubChem BioAssay (NCI)
“And” between values parts separate entries of the source, which are not always exact repeats. Identical values can stand only once. This is part of a sample that, as a whole, favours compounds with a hit. Of some 83,000 tested, about 20% had one in any assay.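 Growth was measured after 48 h exposure to one concentration of compound in 96-well plates. Values under 10 count as active.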 The source made the active and inactive calls.

Assays:
Assay in all cases: NCI-60 one-dose screen, 48 h (100 = growth as untreated, 0 = no growth, -100 = all killed)
HCT-15 colon = tested on: HCT-15 colon
HT29 colon = tested on: HT29 colon
SNB-19 CNS = tested on: SNB-19 CNS
PC-3 prostate = tested on: PC-3 prostate
SK-MEL-5 melanoma = tested on: SK-MEL-5 melanoma
LOX IMVI melanoma = tested on: LOX IMVI melanoma
SK-MEL-2 melanoma = tested on: SK-MEL-2 melanoma
EKVX NSCLC = tested on: EKVX NSCLC
SN12C renal = tested on: SN12C renal
UO-31 renal = tested on: UO-31 renal
ACHN renal = tested on: ACHN renal
CAKI-1 renal = tested on: CAKI-1 renal
A498 renal = tested on: A498 renal
CCRF-CEM leukemia = tested on: CCRF-CEM leukemia
MOLT-4 leukemia = tested on: MOLT-4 leukemia
SR leukemia = tested on: SR leukemia
RPMI-8226 leukemia = tested on: RPMI-8226 leukemia
UACC-62 melanoma = tested on: UACC-62 melanoma
TK-10 renal = tested on: TK-10 renal

Measured: growth

S=C(SSC(=S)N1CCCCC1)N1CCCCC1
active: HCT-15 colon; 100 µM 5.6% | HT29 colon; 100 µM -61.4% | SK-MEL-5 melanoma; 100 µM -18% | LOX IMVI melanoma; 100 µM -45.9% | SK-MEL-2 melanoma; 100 µM 2.78% | EKVX NSCLC; 100 µM -23.3% | SN12C renal; 100 µM -42.3% | UO-31 renal; 100 µM -12.3% | ACHN renal; 100 µM -51% | CAKI-1 renal; 100 µM -77.7% | CCRF-CEM leukemia; 100 µM -38.1% | MOLT-4 leukemia; 100 µM 0.424% | SR leukemia; 100 µM -8.68% | RPMI-8226 leukemia; 100 µM -44.7%
inactive: HCT-15 colon; 10 µM 90.1% | HT29 colon; 10 µM 104% | SNB-19 CNS; 10 µM 92.8% | SNB-19 CNS; 100 µM 56.5% | PC-3 prostate; 10 µM 83.6% | PC-3 prostate; 100 µM 18% | SK-MEL-5 melanoma; 10 µM 93.9% | LOX IMVI melanoma; 10 µM 87.1% | SK-MEL-2 melanoma; 10 µM 102% | EKVX NSCLC; 10 µM 104% | SN12C renal; 10 µM 96.1% | UO-31 renal; 10 µM 102% | ACHN renal; 10 µM 106% | CAKI-1 renal; 10 µM 95.6% | A498 renal; 10 µM 105% | A498 renal; 100 µM 72.4% | CCRF-CEM leukemia; 10 µM 91.1% | MOLT-4 leukemia; 10 µM 85% | SR leukemia; 10 µM 86.2% | RPMI-8226 leukemia; 10 µM 105%

Cc1c(N)nc([C@H](CC(N)=O)NC[C@H](N)C(N)=O)nc1C(=O)N[C@H](C(=O)N[C@H](C)[C@@H](O)[C@H](C)C(=O)N[C@H](C(=O)NCCc1nc(-c2nc(C(=O)NCCC[S+](C)C)cs2)cs1)[C@@H](C)O)C(OC1OC(CO)C(O)C(O)C1OC1OC(CO)C(O)C(OC(N)=O)C1O)c1cnc[nH]1 (stereo partly drawn)
active: UACC-62 melanoma; 25 µM -42.5% and -100%
42.4% (inactive) and -73.8% (active): TK-10 renal; 25 µM
inactive: UACC-62 melanoma; 2.5 µM 43.8% | TK-10 renal; 2.5 µM 89.5%
